Compounds without any hit were thinned out: in the full panel of roughly 83,000, 20% have a hit.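 Compound tested at a single concentration for 48 hours in 96-well plates; a percent growth value below 10 was scored as active.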 A number with no mark means an inactive call. Activity calls are given as the source filed them.

In the assay the test system is SNB-75 CNS. Kind of assay: NCI-60 one-dose screen, 48 h (100 = growth as untreated, 0 = no growth, -100 = all killed). The conditions noted are these: 10 µM unless noted. The protocol: Growth inhibition of the SNB-75 human tumor cell line is measured as a screen for anti-cancer activity. Cells are grown in 96 well plates and exposed to the test compound for 48 hours. Compounds are tested at a single concentration, which is 10^-5 M for most compounds. The reported endpoint is percent growth (GI% or GIPRCNT), where numbers from 0 - 100% represent growth inhibition, and numbers from -100% - 0 represent cell death. For example, a value of 40 represents 60% growth inhibition. A value of 0 means no net growth occurred over the course of the experiment. A value of -40 indicates 40% of cells at the beginning of the experiment died by the end of the experiment. A value of -100 means all cells are dead at the end of the experiment.
NCI-60 Human Tumor Cell Lines Screen was performed using the standard one-dose NCI protocol, which is described in more detail at https://dtp.cancer.gov/discovery_development/nci-60/default.htm.
Compounds with GIPRCNT values below 10 were considered active. Activity score was based on GIPRCNT using the following formula: […]
Score is 0 for GIPRCNT values of 100 or above, 50 for GIPRCNT values of 0, and 100 for GIPRCNT values of -100.
As to `O=[N+]([O-])c1ccccc1Sc1ccccc1[N+](=O)[O-]`, the growth was 80.8%. Take `O=C1C=C(SCCO)C(=O)c2ccccc21`: the growth was -83.9% (active). The value for `O=S(O)c1cc(Cl)cc(Cl)c1OCc1ccccc1` was 98.7%. As for `COc1ccc2cc(C(=O)N3CCC([C@@H](C)C(=O)NCc4ccc5c(c4)OCO5)CC3)[nH]c2c1`, the growth was -37.6% [50 µM] (active). For `CC(C)(C)c1ccc(C(=O)N/N=C/c2ccc(O)cc2O)cc1`, the growth is 37.6%. As for `Cc1cc(C(=O)CCCC(=O)c2cc(C)c(O)c(C)c2)cc(C)c1O`, the growth is 69.7%.

In the case of `COc1cc2c(c(OC)c1OC)C(=O)CC(c1cccc(C(=O)Nc3ccc(C#N)cc3)c1)O2` (stereo not given), the growth was 74.8%.

As for `Cc1c(O)cc(-c2cnc(N/N=C/c3ccccc3)s2)c(O)c1C`, the growth is 98%. The value for `OC1CSSC1Cn1cnc2c(Nc3ccc(OCc4cccc(F)c4)c(Cl)c3)ncnc21` (stereo not given) was 54.1%; that for `CCCN(CCSSCCNc1nc(N(C)O)nc(N(C)O)n1)c1nc(N(C)O)nc(N(C)O)n1` was 73.8%; that for `O=c1cc(-c2ccccc2)nc(SCc2nc3cc(Cl)c(Cl)cc3[nH]2)[nH]1` was 86%. `O=C(Nc1cccnc1Nc1ccccc1)c1cn(Cc2cccc(Oc3ccccc3)c2)nn1`: the growth is 47.6%. Regarding `CCN(CC)C(=O)CC1=C(C)/C(=C/c2[nH]c(-c3ccc[nH]3)cc2OC)N=C1C`, the growth was 14.2%. On to `Cc1ccc2c(c1)sc1nc(-c3c[nH]c4ccccc34)c(Nc3ccccc3)n12`, for which the growth is 89.8%. The value for `COC1C(O)CC(OC2CC(OC3CC(O[C@@H]4C(=O)c5c(cc6cc(OC7CC(OC8CC(O)C(O)C(C)O8)C(O)C(C)O7)c(C)c(O)c6c5O)CC4[C@H](OC)[C@@H](O)C(C)=O)OC(C)C3O)OC(C)C2O)OC1C` (stereo not given in full) was -17.6% (active). For the compound `O=c1oc2ccccc2cc1-c1nn(-c2ccccc2)cc1-c1nn[nH]n1`, the growth was 76.2%.

For the compound `CCN(CC)c1ccc(-c2cc(-c3cc(OC)c(OC)c(OC)c3)nc(N3CCC(O)CC3)c2C#N)cc1`, the growth was -41.5% (active).

As for `CCCC(O)Cn1ncc(C(=O)OCC)c1NC(=O)NCc1cccc(C(F)(F)F)c1` (stereo not given), the growth was 101%. Take `COc1nc(/C=C\Nc2ccc3c(c2)OCCOCCOCCOCCO3)nc(OC)n1`: the growth was 72.3%. Consider `Cc1ccc2c(c1)nc(C)n2-c1ncnc2c1CC(C)c1cc(O)ccc1N2C` (stereo not given), for which the growth was 25.3%. For the compound `CCCCn1c(NC(C)=O)c(S(=O)(=O)c2ccccc2)c2nc3ccccc3nc21`, the growth was 89.8%. With `COc1ccc(C(=O)/C=C/c2ccccc2)cc1S(N)(=O)=O`, the growth was 87.2%. On to `CN1CC(c2ccc(Br)cc2)C(C(=O)c2ccc(Br)cc2)C12C(=O)Nc1ccccc12` (stereo not given), for which the growth was 71.9%. Regarding `N#Cc1ccccc1-c1ccc(CN2C(=O)S/C(=C\c3ccc(Br)cc3)C2=O)cc1`, the growth was 82.8%. As to `CNC(=O)c1cc(Oc2ccc3c(c2)sc2nc(-c4ccc(NC(=O)[C@@H](NC(=O)OC)C(C)C)cc4)cn23)ccn1`, the growth was 99.5%. Take `CCOC(=O)NCCCC(=O)NCCc1ccccc1`: the growth was 109%. As to `N#C/C(=C\c1ccc(-c2cccc(Cl)c2)o1)C(=O)Nc1ncc(Cc2ccc(Cl)cc2)s1`, the growth is -3.05% (active). As to `N#Cc1c(-c2ccccc2)nc2c(c(-c3ccccc3)nn2-c2ccccc2)c1-c1ccc(N2CCCCC2)cc1`, the growth was 84.2%.

Consider `Cn1cc(-c2csc(-c3cn(C)c4ccccc34)n2)c2cnccc21`, for which the growth was 104%. Consider `O=C1CCCCN1c1ccc(C2=NCCCN2)cc1`, for which the growth was 55%. On to `O=C(/C=C/c1ccccc1)c1ccc(-n2cc(CN3CCN(c4cc5c(cc4F)c(=O)c(C(=O)O)cn5C4CC4)CC3)nn2)cc1`, for which the growth is 72.3%. Turning to `N#Cc1c(-c2ccc(Cl)cc2)nc(NN=Cc2ccc[nH]2)nc1N1CCOCC1`, the growth was -13.5% (active). The value for `COc1ccc(-c2cn(Cc3cc4ccccc4s3)nn2)cc1OCCN1CCCCC1` was 83.8%; that for `N#CC1=C(N)Oc2c(sc3c(F)cccc23)C1c1ccc([N+](=O)[O-])cc1` (stereo not given) was -35.3% (active). Consider `CC1(C)CC[C@]23CC[C@]4(C)[C@H](CC[C@@H]5[C@@]6(C)C/C(=C/O)C(=O)C(C)(C)[C@@H]6CC[C@]54C)[C@H]2[C@H]1OC3`, for which the growth is 104%.

Take `CCOc1ccc(/C=C/C(=O)c2cccc(OCCCOc3cccc(C(=O)/C=C/c4ccc(OCC)cc4)c3)c2)cc1`: the growth was 83.9%. Regarding `C(=C(\C1=NCCN1)n1ccc2ccccc21)/c1ccccc1`, the growth was 80.7%. For `Cn1cc(-c2csc(-c3cn(CCCN4CCOCC4)c4ccc(F)cc34)n2)c2cccnc21`, the growth is 87.1%. As to `CN(C)CCCn1c2c(c3cnccc3c1=O)C(=O)c1ccccc1-2`, the growth was 10.6%. For `CC(C)(C)OC(=O)CN1CCc2c(sc3ncnc(N4CCN(c5ccc(F)cc5)CC4)c23)C1` the value was 82.6%.

These data come from PubChem BioAssay (NCI).
